# Compound activity as filed in PubChem BioAssay.
# Vif-APOBEC3G blk – blocks the Vif interaction with human APOBEC3G | Potency, µM (series often up to 46.1 µM), for inactives: at the highest dose activity, negative = active, actives largely listed as inhibitors | 410,000 tested, 0.076% active | Q9HC16 | AID 602310 | HeLa A3G-eYFP + Vif (tagged APOBEC3G with the HIV-1 protein that degrades it), YFP fluorescence, overnight; note: potency is the fitted concentration of half-maximal effect; % is set by controls: 0 for no effect and ±100 for the full control effect; nearly all actives have a fitted effect of over 60% in size
# Target sequence (Q9HC16 whole entry, looked up): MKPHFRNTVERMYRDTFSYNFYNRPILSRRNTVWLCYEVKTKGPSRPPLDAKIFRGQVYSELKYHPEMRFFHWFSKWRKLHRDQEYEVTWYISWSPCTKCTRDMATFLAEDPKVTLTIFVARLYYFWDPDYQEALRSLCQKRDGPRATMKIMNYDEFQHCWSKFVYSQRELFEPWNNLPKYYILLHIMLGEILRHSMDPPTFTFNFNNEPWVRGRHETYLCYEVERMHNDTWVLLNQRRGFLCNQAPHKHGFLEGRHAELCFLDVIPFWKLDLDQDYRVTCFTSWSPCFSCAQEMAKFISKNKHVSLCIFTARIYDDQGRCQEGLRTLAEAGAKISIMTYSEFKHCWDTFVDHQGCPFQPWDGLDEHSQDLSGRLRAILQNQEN
#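 Read-out is eYFP fluorescence (Ex 488/Em 500-530) from Vif-expressing HeLa A3G-eYFP cells; more signal means A3G escaped Vif-mediated degradation. Cells plated overnight, compound pinned in, incubated overnight at 37 deg C.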
# MCF10A rerep – DNA re-replication induction in MCF 10a cells; MCF 10A DNA re-replication, Hoechst nuclear intensity, 48 h; 350,000 tested, 2.9% active; Potency, µM (series often up to 46.1 µM), for inactives: at the top dose activity, positive = re-replication, hits mostly activators; note: potency is the fitted concentration of half-maximal effect; % of control where 0% means no effect; nearly all actives have a fitted effect of over 50% in size
# SW480 rerep – inducers of DNA re-replication in SW480 colon cancer cells; SW480 DNA re-replication, Hoechst DNA content imaging, 48 h; Potency, µM (highest dose often 46.1 µM), without a hit: at the top dose re-replication activation, actives largely listed as activators; 340,000 tested, 1.8% active; AID 624297; note: potency is the fitted concentration of half-maximal effect; % of control where 0% means no effect; nearly all actives have a fitted effect of over 55% in size
#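 SW480 cells exposed to compounds for 48 hr at 37 C, 5% CO2, then Hoechst-stained 40 min. Nuclear DNA content imaged by fluorescence scanning (405 nm excitation, 500-530 nm emission); re-replication scored as increased high-intensity nuclei.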
# Vif-A3F inh – blocks the Vif interaction with APOBEC3F | HeLa A3F-eYFP + Vif (tagged APOBEC3F with the HIV-1 protein that degrades it), YFP fluorescence increase | Potency, µM (series often up to 46.1 µM), for the others: top-dose activity, negative = active | 390,000 tested, 0.2% active; note: potency is the fitted concentration of half-maximal effect; % of control where 0% means no effect; nearly all actives have a fitted effect of over 65% in size
#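 HeLa cells stably expressing A3F-eYFP plus Vif, plated and incubated overnight at 37 deg C, then exposed to compounds overnight at 37 deg C. Blocked degradation read as raised yellow fluorescence (Ex 488/Em 500-530).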
# Giardia kill – Giardia lamblia killing; Giardia lamblia trophozoite viability; activity change, % at 7.66 µM, hits read low; 340,000 tested, 0.15% active; AID 540267; in the data active = activity change below about -80%; inconclusive = between about -30% and that limit;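 note: parasites exposed to compound for two days anaerobically before the ATP read; % is set by controls: 0 for no effect and ±100 for the full control effect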
#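 Anaerobic 48 hrs incubation at 37 deg C of 100 trophozoites/well with test compounds; ATPLite 1-Step luminescence, 15-30 min RT, reports cellular ATP as viability.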
# IL-1B inflam inh – inhibitors of inflammasome signaling (IL-1 beta secretion); THP-1 LPS/ATP IL-1B secretion, AlphaLISA, 16 h; stronger effect = lower value; activity change, % at 57.5 µM; 360,000 tested, 4.7% active; AID 743279; in the data active = activity change below about -50%; inconclusive = mostly about -30% to -49%; note: % is set by controls: 0 for no effect and ±100 for the full control effect
#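 Secreted IL-1B measured by AlphaLISA bead assay after 16 h compound exposure of THP-1 cells; compounds (final up to 57.5 uM) added 1 h before LPS (250 ng/mL) and ATP (1.25 mM) stimulation; lower signal means less secretion.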
# The depositor's hits bear a star; ? = inconclusive; · = no result shown. In the library only some 6.9% were active in any assay of this set; here they are far more common. Unless noted, calls come from the whole dose curve; as a rule, active = well fitted curve in the direction sought with a large enough effect; inconclusive = small, poorly fitted or top-dose-only effect, or another doubt; inactive = no such curve, though single readings can be large; an effect the other way counts as inactive or inconclusive.
SMILES,Vif-APOBEC3G blk,MCF10A rerep,SW480 rerep,Vif-A3F inh,Giardia kill,IL-1B inflam inh
COc1cccc(CN2CCN(c3ccc(F)cc3)C2=O)c1,8.9%,-2.3%,?,-2.2%,-6.4,-51.4*
CCOc1ccc(NC(=O)c2cccc3c2C(=O)N(Cc2cccnc2)C3)cc1,-1.7%,-1.1%,-2.1%,1.0%,-0.7,-82.2*
NC(=O)c1sc2nc(N3CCOCC3)c3c(c2c1N)CCCC3,-8.2%,?,-3.2%,1.5%,2.4,?
Cc1cccc(C(=O)Nc2ccc(C(=O)/C=C/c3ccncc3)cc2)c1,-28.3%,?,?,10.2%,7.2,6.4
CN=c1scc(C)n1/N=C/c1cc(Br)c(O)c(Br)c1,-7.2%,?,-1.7%,-4.4%,-7.5,31.8
CCOc1ccccc1NC(=O)C(=O)c1cc(C)n(-c2cccc(C)c2C)c1C,-0.2%,·,·,-13.6%,·,·
COc1ccc(-c2csc(/C(C#N)=C/Nc3ccc4c(c3)OCCO4)n2)cc1,2.7%,2.06µM*,2.31µM*,?,-6.9,-4.5
CC1(C)CC(=O)c2cc(C(=O)Nc3ccc(Cl)cc3)c(=O)[nH]c2C1,-2.8%,·,·,3.8%,·,·
Cc1cc(OCC(=O)Nc2ccc(CN3CCOCC3)cc2)ccc1Cl,0.8%,28.9%,3.6%,7.5%,11.2,-51.4*
COc1ccc(-n2ncc(C(=O)N3CCN(c4ncccn4)CC3)c2C2CCN(C(=O)OC(C)(C)C)CC2)cc1,2.7%,·,·,-1.8%,·,·
Cc1ccc(Cn2c(=N)n(CC(O)c3ccco3)c3ccccc32)cc1 (stereo not given),-1.3%,-1.9%,-4.2%,0.2%,-3.2,-74.4*
CC(c1ccccc1)n1c(-c2ccccc2)n[nH]c1=S (stereo not given),-2.6%,·,·,·,·,·
CN(C)c1ccc(CNC(=O)C2CCN(Cc3cc4ccccc4n3Cc3ccccc3)CC2)cc1,-2.1%,·,·,4.1%,·,·
COc1ccc(C(=O)N/N=C/c2cc(Br)ccc2O)cc1OC,-29.7%,?,?,11.2µM*,0.2,123.5
COc1cc2c(cc1OC)CN(C(=S)Nc1ccccc1)CC2,-0.5%,-6.6%,6.4%,-7.9%,6.7,-13.9
COc1cc2c(NC3CCN(C)CC3)nc(N3CCCCC3)nc2cc1OCCCN(C)C,-7.9%,·,·,·,·,·
Cc1ccc(-n2c(N)c(C(=O)NCc3ccco3)sc2=S)cc1,2.9%,3.3%,-7.2%,0.0%,-15.7,-58.3*
CCc1nn(CC(=O)NC2CC2)c(=O)c2cc3c(OC)cccc3n12,5.4%,·,·,-0.9%,·,·
COc1ccc(NC(=O)c2cc([N+](=O)[O-])ccc2O)cc1,1.0%,?,17.7%,-3.7%,-89.5*,3.4
COC(=O)c1cc(NC(=O)c2sc3ncn(Cc4cccc(F)c4)c(=O)c3c2C)cc(C(=O)OC)c1,-1.4%,·,·,1.4%,·,·
COc1ccc(NC(=O)N(C)C[C@H]2Oc3ccc(NC(=O)C4CCCCC4)cc3C(=O)N([C@H](C)CO)C[C@@H]2C)cc1,3.9%,-16.7%,3.5%,3.1%,0.6,-10.9
O=C(/C=C/c1ccc2c(c1)OCCCO2)c1ccc2ccccc2c1O,-17.2%,18.4µM*,1.9%,0.3%,3.7,12.1
CCOc1ccc(-c2cc(C(=O)NCCCn3ccnc3)c3cc(Br)ccc3n2)cc1,-29.4%,?,?,-3.6%,-3.0,-99.1*
